# Reference: PubChem BioAssay AID652192 (Johns Hopkins Ion Channel Center, 2013)
# Measured potencies and affinities stand elsewhere. The source made the active and inactive calls.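 Rule for the calls: active = peak inhibition of the KCNQ2 potassium channel over 30% at some tested dose, with a fitted dose response curve; inactive = no inhibition at any dose, or no curve fitted.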
# Biological target: Potassium voltage-gated channel subfamily KQT member 2 (Rattus norvegicus) (UniProt O88943)
# Assay: block of rat KCNQ2 potassium channel – cell-based, FluxOR thallium flux, concentration-response, selectivity assay for TASK1 inhibitor project, SAR follow-up (AID 652192)
# Conditions: KCNQ2 cell line, FluxOR thallium flux fluorescence; series mostly up to 30 µM; flux ratio, lower = inhibition: at the top concentration
# Potassium voltage-gated channel subfamily KQT member 2 (Rattus norvegicus), sequence (O88943 whole entry, looked up): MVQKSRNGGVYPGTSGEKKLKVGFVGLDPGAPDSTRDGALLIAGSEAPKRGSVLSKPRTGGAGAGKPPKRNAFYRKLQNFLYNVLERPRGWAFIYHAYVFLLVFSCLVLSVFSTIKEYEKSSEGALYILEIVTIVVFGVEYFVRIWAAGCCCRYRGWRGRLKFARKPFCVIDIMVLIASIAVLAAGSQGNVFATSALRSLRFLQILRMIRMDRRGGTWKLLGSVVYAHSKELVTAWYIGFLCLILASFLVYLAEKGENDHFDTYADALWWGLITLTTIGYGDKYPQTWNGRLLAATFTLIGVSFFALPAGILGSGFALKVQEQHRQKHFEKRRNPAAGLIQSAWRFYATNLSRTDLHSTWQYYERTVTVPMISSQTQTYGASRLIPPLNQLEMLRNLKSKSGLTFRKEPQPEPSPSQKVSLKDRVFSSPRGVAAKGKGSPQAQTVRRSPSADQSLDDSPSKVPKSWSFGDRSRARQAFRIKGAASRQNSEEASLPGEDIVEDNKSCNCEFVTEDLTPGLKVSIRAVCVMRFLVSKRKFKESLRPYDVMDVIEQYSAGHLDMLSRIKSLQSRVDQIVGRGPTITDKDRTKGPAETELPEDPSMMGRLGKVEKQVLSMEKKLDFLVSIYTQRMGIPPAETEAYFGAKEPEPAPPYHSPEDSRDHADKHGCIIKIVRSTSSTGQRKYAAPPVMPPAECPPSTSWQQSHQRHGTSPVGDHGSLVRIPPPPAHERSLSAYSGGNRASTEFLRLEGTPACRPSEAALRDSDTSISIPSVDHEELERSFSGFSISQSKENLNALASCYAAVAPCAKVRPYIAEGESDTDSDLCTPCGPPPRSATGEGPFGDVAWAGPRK
row,Structure (SMILES),"flux ratio, lower = inhibition"
1,Cc1cccc(C(=O)Nc2cccc(NC(=O)c3ccccc3C)c2)c1,0.203 (inactive)
2,CCOc1ccccc1NC(=O)c1cccc(NC(=O)c2ccc(OC)cc2)c1,0.172 (inactive)
3,COc1c(F)cccc1C(=O)Nc1cccc(NC(=O)c2cccc(C)c2)c1,0.365 (inactive)
4,O=C(Nc1cccc(NC(=O)c2cccc(C(F)(F)F)c2)c1)c1ccccc1,0.145 (inactive)
5,Cc1cccc(C(=O)Nc2cccc(NC(=O)c3ccc(C(F)(F)F)cc3)c2)c1,0.16 (inactive)
6,Cc1cccc(C(=O)Nc2cccc(NC(=O)c3ccc(C(C)(C)C)cc3)c2)c1,0.245 (inactive)
7,Cc1cccc(C(=O)Nc2cccc(NC(=O)c3ccncc3)c2)c1,0.163 (inactive)
8,COc1ccc(C(=O)Nc2cccc(NC(=O)c3cccc(C)c3)c2)cc1,0.18 (inactive)
9,CCOc1ccccc1NC(=O)c1cccc(NC(=O)C(C)(C)C)c1,0.181 (inactive)
10,COc1ccccc1C(=O)Nc1cc(NC(=O)c2cccc(C)c2)ccc1F,0.461 (inactive)
11,Cc1cccc(C(=O)Nc2cccc(NC(=O)c3ccccc3)c2)c1,0.441 (inactive)
12,O=C(Nc1cccc(NC(=O)c2ccc(Cl)cc2)c1)c1ccccc1,0.153 (inactive)
13,COc1ccccc1NC(=O)c1cccc(NC(=O)C2CCCC2)c1,0.19 (inactive)
14,COc1ccc(F)cc1C(=O)Nc1cccc(NC(=O)c2cccc(C)c2)c1,0.39 (inactive)
15,CCOc1ccccc1NC(=O)c1cccc(NC(=O)c2ccccc2OC(F)(F)F)c1,0.183 (inactive)
16,CC(C)c1ccccc1C(=O)Nc1cccc(NC(=O)c2ccccc2OC(F)(F)F)c1,0.173 (inactive)

row,Structure (SMILES),"flux ratio, lower = inhibition"
1,CCOc1ccccc1NC(=O)c1cccc(NC(=O)c2ccccc2Cl)c1,0.151 (inactive)
2,Cc1cccc(C(=O)Nc2cccc(NC(=O)c3cccc(C)c3)c2)c1,0.203 (inactive)
3,CCOc1ccccc1NC(=O)c1cccc(NC(=O)c2ccc(C)cc2)c1,0.18 (inactive)
4,O=C(Nc1cccc(NC(=O)c2cccc(F)c2)c1)c1ccccc1,0.2 (inactive)
5,COc1ccccc1C(=O)Nc1cccc(NC(=O)c2cccc(C)c2)c1,0.189 (inactive)
6,Cc1cccc(C(=O)Nc2cccc(NC(=O)c3ccc(Cl)cc3)c2)c1,0.192 (inactive)
7,CCOc1ccccc1NC(=O)c1cccc(NC(=O)CC2CCCC2)c1,0.159 (inactive)
8,CCOc1ccccc1NC(=O)c1cccc(NC(=O)C2CCOC2)c1 (configuration not stated),0.201 (inactive)
9,O=C(Nc1cccc(NC(=O)c2ccccc2Cl)c1)c1ccccc1,0.169 (inactive)
10,COc1ccccc1NC(=O)c1cccc(NC(=O)c2ccccc2OC)c1,0.172 (inactive)
11,Cc1cccc(C(=O)Nc2cccc(NC(=O)c3ccccc3C(F)(F)F)c2)c1,0.155 (inactive)
12,CN(C)c1ccc(C(=O)Nc2cccc(NC(=O)c3ccccc3)c2)cc1,0.189 (inactive)
13,CCOc1ccccc1NC(=O)c1cccc(NC(=O)c2ccc(C(F)(F)F)cc2)c1,0.195 (inactive)
14,COc1cccc(C(=O)Nc2cccc(NC(=O)c3cccc(C)c3)c2)c1,0.169 (inactive)
15,CCOc1ccccc1NC(=O)c1cccc(NC(=O)c2ccccc2OC)c1,0.179 (inactive)
16,Cc1cccc(C(=O)Nc2ccccc2NC(=O)c2ccccc2)c1,0.144 (inactive)
